From PubChem
An excerpt weighted towards active compounds, which were near 4.5% of everything screened.
Jurkat NFkB inh: inhibitors of the PMA/ionomycin-induced NF-kB reporter in Jurkat cells; AID 435003; 0.53% of 330,000 active; inhibition, % at 4 µM; PMA/ionomycin-induced NF-kB luciferase reporter, luminescence; in the data active = inhibition above about 50%
Mdm2 MdmX PPI: disrupts the human Mdm2-MdmX interaction. O15151+Q00987. SaOS-2 split-luciferase Mdm2/MdmX complementation, luminescence. inhibition, % at 8 µM. 3% of 330,000 active;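 active = inhibition of at least 50% at 8 µM in the primary screen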
697 NFkB inh: lowers PMA/ionomycin-induced NF-kB signal in 697 B cells; 697 B-cell NF-kB luciferase reporter, 16 h; inhibition, % at 4 µM; 0.33% of 330,000 active; AID 435022; in the data active = inhibition above about 35%
CSC inhib: blocks cancer stem cells. AID 2717. cancer stem cell-like cells viability, luminescence. inhibition, % at 7.5 µM. 1.1% of 300,000 active; in the data active = inhibition above about 75%; tested in HMLE shEcad cells
aSyn UTR inh: 5' untranslated region of α-synuclein, MLPCN primary screen; AID 1813; 0.82% of 300,000 active; alpha-synuclein 5'UTR reporter, inhibitor activity; inhibition, % (tested at 7.5 µM); in the data active = inhibition above about 60%;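 note: H4 neuroglioblastoma cells stably carrying SNCA 5'UTR luciferase fusion; 0% = DMSO wells and 100% = positive control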
Gli-Sufu block: Gli-Sufu pathway antagonism | Sufu-KO-LIGHT fibroblasts, Gli luciferase reporter luminescence | inhibition, % at 5 µM | 0.74% of 340,000 active | AID 588413;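 active = inhibition above about 55%, limit read from the data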;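 note: 0% = DMSO-treated cells and 100% = wells with medium but no cells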
Mdm2-MdmX conf: confirmation of human Mdm2/MdmX interaction inhibitors. shares compounds with Mdm2 MdmX PPI. Mdm2-MdmX binding, luminescent assay. inhibition, % at 8 µM. 55% of 10,000 active; in the data active = inhibition above about 40%
FLuc counter: inhibits full-length luciferase, flagging false Mdm2/MdmX hits; shares compounds with Mdm2 MdmX PPI; SaOS-2 full-length luciferase counterscreen, luminescence; inhibition, % at 8 µM; 77% of 6,200 active; AID 504607;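 active = mean inhibition at 8 µM reaching about 37%, which flags the compound as non-specific, limit read from the data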;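 note: p53-null SaOS-2 cells with luciferase driven by a doxycycline-inducible promoter; compound on cells about two nights before reading with doxycycline added after day one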
Active calls of the source: *; . = not tested or not shown.

SMILES	Jurkat NFkB inh	Mdm2 MdmX PPI	697 NFkB inh	CSC inhib	aSyn UTR inh	Gli-Sufu block	Mdm2-MdmX conf	FLuc counter
COc1cc(/C=C/C(=O)c2ccc3c(c2)OCO3)cc(OC)c1OC	2	91*	2	.	.	7	60*	38*
CCc1cccc2c1Sc1ccccc1CC2N1CCNCC1 (stereo not drawn)	7	71*	-30	79*	104*	5	24	.
Fc1ccc(-c2ccc3c(c2)C2CC3CCN2Cc2ccc3c(c2)OCO3)cc1 (stereo not drawn)	.	.	.	.	.	1	.	.
CSc1ccc(-c2nc3cnccn3c2Nc2ccc3c(c2)OCO3)cc1	-6	55*	2	16	10	-4	11	.
Cc1ccc(S(=O)(=O)N2c3ccccc3OCC2c2ccccc2)cc1 (stereo not drawn)	6	56*	-20	63	-2	1	58*	55*
COc1ccc(-c2nnc(SCC(=O)Nc3c(Cl)cc(Cl)cc3C(=O)O)o2)cc1	20	18	11	-6	.	1	.	.
Brc1ccc(-c2ccc(/C=N/Nc3nc(N4CCOCC4)nc(N4CCOCC4)n3)o2)cc1	3	69*	-9	-8	-51	35	29	.
O=C1C(Cl)=C(N2CCC(C(=O)O)CC2)C(=O)c2ccccc21	5	-20	25	26	17	3	.	.
CSS(=O)(=O)c1cccc2cccnc12	0	0	10	-20	-1	-2	.	.
O=C(CN(C(=O)c1cc2c(s1)CCC2)C1CCCC1)NCc1cccs1	-14	15	16	-1	15	2	.	.
O=C1OC(Nc2nc(-c3ccc(F)cc3)cs2)c2ccccc21 (stereo not drawn)	9	63*	-12	42	-1	14	23	.
COc1ccccc1NC(=O)c1ccccc1C(=O)Nc1ccccc1OC	4	17	4	4	-9	-6	.	.
COc1ccc(N=c2oc3c(OC)cccc3cc2C(=O)NCc2ccco2)c(OC)c1	-4	68*	5	29	10	14	-10	.
Cc1cc(OCC(=O)OC(C)C(=O)Nc2ccc(N3CCOCC3)cc2)ccc1Cl (stereo not drawn)	4	4	-5	-3	.	-12	.	.
N#CCCn1cc(/C=C2\NC(=S)N(c3ccccc3)C2=O)c(-c2ccc(-c3ccccc3)cc2)n1	0	63*	7	-2	9	32	19	.
O=[N+]([O-])c1cc([N+](=O)[O-])c(Oc2cccnc2Br)cc1NN1CCCCC1	-3	56*	10	33	-6	8	13	.
COC(=O)[C@@]1(Cc2ccccc2)[C@H]2C(=O)N(Cc3ccccc3)C(=O)[C@H]2[C@H]2CN=C(SCc3ccc(C#N)cc3)N21	.	91*	-13	.	.	11	95*	28
COc1ccc(/C=C/C(=O)c2ccc(OC)cc2OC)cc1	6	25	12	-7	-114	-2	.	.
COc1ccc(CCNC(=O)Cn2c(=O)n(Cc3ccco3)c(=O)c3ccc(Cl)cc32)cc1OC	.	.	.	.	-21	4	.	.
O=C(Nc1ccc(NC(=O)c2ccc(Cl)c(S(=O)(=O)N3CCOCC3)c2)cc1)c1ccccc1	37	58*	-37	-10	-15	-4	45*	48*
CCc1ccccc1NC(=O)C1CCN(C(=O)N2CCOc3ccccc32)CC1	-2	7	-2	-16	-4	-8	.	.
Cc1nnc(N2CCC(C(=O)N3CCCCCC3)CC2)c2nn(-c3ccc(Cl)cc3)c(C)c12	42	60*	18	4	1	36	33	83*
COc1cc(S(=O)(=O)Nc2ccccc2)ccc1N=Cc1c(C)[nH]n(-c2ccc(C)cc2)c1=O	6	67*	-31	9	29	.	21	.
Clc1ccc(CN2CCc3c([nH]c4ccccc34)C2)cc1Cl	20	96*	1	124*	-19	0	39	48*
CC(C)(C)c1ccc(OCCCC(=O)NNC(=O)c2ccccc2O)cc1	3	58*	-63	32	46	-23	66*	45*
COc1cccc(/C=N/NC(=O)CNC(=O)COc2cccc(C)c2)c1O	17	54*	1	60	23	1	47*	45*
CN(C)/C=N/c1nc2nccc(-c3cccnc3)n2n1	0	-15	6	-1	0	1	.	.
